# PubChem BioAssay (NCATS)
# Records with an inconclusive call do not appear. A call without a number means that no potency is given here. Calls of active or inactive are those of the source. Calls follow the shape of the dose curve; as a rule, active = well fitted inhibition curve with a large enough effect; inconclusive = small, poorly fitted or top-dose-only effect; inactive = no such curve, though single readings can be large or run the other way.
# Key:
# [1] = qHTS assay for measurement of the activity of small molecule inhibitors on Zika virus induced Caspase-3 activity in human iPSC derived neural progenitor cells (hNPCs) (AID 1224857); conditions: hNPCs ZIKV-induced caspase-3/7, Caspase-Glo luminescence, 6 h; series mostly up to 45.7 µM; also: nearly all actives have a fitted effect of over 65% in size; also: potency is read from the fitted curve at half-maximal effect
# Method in brief: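 Quantitative HTS format: human iPSC neural progenitors, 1 h compound pretreatment, ZIKV 2 FFU/cell for 6 h at 37 C. Percent inhibition derived from luminescent caspase-3/7 signal between uninfected and infected controls.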
# [2] = qHTS assay for measurement of the activity of small molecule inhibitors on Zika virus induced Caspase-3 activity in human astrocytoma cells (AID 1224859); conditions: SNB-19 ZIKV-induced caspase-3/7, luminescence, 6 h; series mostly up to 45.7 µM
# Method in brief: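 Readout is luminescence from Caspase-Glo 3/7 added after a 6 h ZIKV infection (2 FFU/cell) of compound-pretreated (1 h) SNB-19 cells; data expressed as % inhibition versus uninfected and infected wells.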
Compound,Potency [1],outcome [2]
O=C(NC1CN2CCC1CC2)c1cc2ccoc2cn1 (stereo unspecified),inactive,–
O=c1ccc2[nH]cc(C3=CCNCC3)c2[nH]1,inactive,–
CC(N)Cc1c[nH]c2ccc(O)cc12 (stereo unspecified),inactive,inactive
C[N+]1(C)CCOC(O)(c2ccc(-c3ccc(C4(O)C[N+](C)(C)CCO4)cc3)cc2)C1 (stereo unspecified),inactive,inactive
O=C1/C(=C/c2ccccc2)C[C@@]2(O)[C@H]3Cc4ccc(O)c5c4[C@@]2(CCN3CC2CC2)[C@H]1O5,inactive,–
CCNC(=O)[C@H]1O[C@@H](n2cnc3c(N)ncnc32)[C@H](O)C1O (stereo partly specified),inactive,–
CCN1C[C@@]2(COC)C3[C@@H](OC)C4[C@H]1C3([C@@H]1C[C@@]3(O)[C@H](OC(=O)c5ccccc5)[C@@H]1[C@]4(OC(C)=O)[C@@H](O)[C@@H]3OC)[C@H](OC)C[C@H]2O,inactive,–
Nc1ncnc2c1ncn2[C@@H]1O[C@H](COP(=O)(O)CP(=O)(O)OP(=O)(O)O)C(O)[C@H]1O (stereo partly specified),inactive,–
C=CCN1C[C@@H](C)N([C@H](c2ccc(C(=O)N(CC)CC)cc2)c2cccc(OC)c2)C[C@@H]1C,inactive,inactive
COc1ccc2[nH]cc(CCN)c2c1,inactive,inactive
CC12NC(Cc3ccccc31)c1ccccc12 (stereo unspecified),inactive,inactive
NCCc1c[nH]c2ccc(C(N)=O)cc12,inactive,inactive
Nc1cc2c(ncn2CCOCP(=O)(O)O)c(=O)[nH]1,inactive,–
CC(C)CC(NP(=O)(O)O[C@@H]1O[C@@H](C)[C@H](O)[C@@H](O)[C@H]1O)C(=O)NC(Cc1c[nH]c2ccccc12)C(=O)O (stereo partly specified),inactive,–
CC1OC1P(=O)(O)O (stereo unspecified),inactive,–
O=P(O)(O)C(Cl)(Cl)P(=O)(O)O,inactive,–
C[C@H]1C2Cc3ccc(O)cc3[C@@]1(C)CCN2CC1CC1,inactive,–
C[N+]1(C)C2CCC1CC(OC(=O)c1c[nH]c3ccccc13)C2 (stereo unspecified),inactive,inactive
N[C@@]1(C(=O)O)CC[C@@H](C(=O)O)C1,inactive,inactive
NC(C(=O)O)c1cc(=O)[nH]o1 (stereo unspecified),inactive,inactive
CCN(CC)c1ncnc2c1ncn2[C@@H]1O[C@H](COP(=O)(O)OP(=O)(O)C(Br)(Br)P(=O)(O)O)[C@@H](O)[C@H]1O,inactive,–

Compound,Potency [1],outcome [2]
Cc1sc2ccccc2c1CC1=NCCN1,inactive,inactive
CC(=O)NBr,inactive,inactive
C[C@H](Cc1ccc2c(c1)OC(C(=O)O)(C(=O)O)O2)NC[C@H](O)c1cccc(Cl)c1,inactive,inactive
CC(N)[C@H](O)c1ccc(O)c(O)c1 (stereo partly specified),inactive,inactive
NC(=O)c1ccc(OCC(O)CN2CC=C(c3ccc(F)cc3)CC2)cc1 (stereo unspecified),inactive,inactive
CC(C)(O)[C@@H]1[C@H]2OC(=O)[C@@H]1[C@]1(O)C[C@H]3O[C@]34C(=O)O[C@H]2[C@]14C (tested in a mixture with another compound),inactive,–
CN1CCC[C@@H]1Cc1c[nH]c2ccc(Nc3ncccc3[N+](=O)[O-])cc12,inactive,–
C[C@@H]1O[C@@H](O[C@H]2C[C@@H](O)[C@]3(CO)[C@@H]4C(CC[C@]3(O)C2)[C@@]2(O)CC[C@H]([C@@H]3COC(=O)C3)[C@@]2(C)C[C@H]4O)[C@H](O)[C@H](O)[C@H]1O (stereo partly specified),inactive,inactive
CN1CC[C@@]2(C)c3cc(OC(=O)Nc4ccccc4)ccc3N(C)[C@@H]12,10 µM (active),–
C[N+]1(C)CCc2cc3c(cc2[C@H]1[C@@H]1OC(=O)c2c1ccc1c2OCO1)OCO3,inactive,inactive
C[N+]1(C)CCC(OC(=O)C(c2ccccc2)c2ccccc2)CC1,inactive,–
Cc1o[nH]c(=O)c1CC(N)C(=O)O (stereo unspecified),inactive,inactive
[Cl-].[Cl][Pt].[NH2-].[NH2-].c1ccncc1,inactive,–
Cc1[nH]c2ccc(O)cc2c1CCN,inactive,inactive
CN(C(=O)Cc1ccc(Cl)c(Cl)c1)C(CN1CCCC1)c1cccc(OCC(=O)O)c1 (stereo unspecified),inactive,inactive
CC(C)(C)OC(=O)NC1[C@H]2CNC[C@@H]12 (stereo partly specified),inactive,–
NC(=O)c1cc(N2CC2)c([N+](=O)[O-])cc1[N+](=O)[O-],inactive,inactive
Cc1cc([C@@H]2CCCN2C)on1,inactive,inactive
NC(Cc1cc(O)c(O)cc1O)C(=O)O (stereo unspecified),inactive,inactive
COC(=O)N1CCN(C(=O)Cc2ccc(Cl)c(Cl)c2)C(CN2CCCC2)C1 (stereo unspecified),inactive,inactive
CCCN1CCc2cccc3c2[C@H]1Cc1ccc(O)c(O)c1-3,inactive,inactive
